# Source: the supplement of paper PMC10037445
# The full ranking holds about 2,900 compounds; the median of “IRF Lucia reporter activity, fold change vs agonist alone” is about 0.9, and the highest 2% start at about 2.8. The list comes from a sample in which the highest values are over-represented; it also holds similar structures and randomly drawn compounds.
# Legend:
# RAW-Dual [1] = assay: IRF Lucia reporter activity, fold change vs agonist alone; cytotoxicity flag (confluency mask): not cytotoxic; higher = enhanced IRF activity
# Summary of the method: (§1)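 RAW-Dual macrophages (50,000 cells/well in DMEM, 384-well plates) received 50 nL of library stock by pin tool, then a PRR agonist 1 h later, and were kept at 37 °C, 5% CO2. After 20 hours, supernatant was read for IRF by QuantiLuc luminescence and for NF-κB by QuantiBlue absorbance at 620 nm. Reporter activity is fold change over agonist-alone wells. Cytotoxic wells had IncuCyte confluency below 70% of agonist controls in both mask sets.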
# RAW-Dual [2] = assay: IRF Lucia reporter activity, fold change vs agonist alone; higher = enhanced IRF activity; conditions: cytotoxicity flag (confluency mask): not cytotoxic, agonist: MPLA (TLR4) […]
# Summary of the method: as §1
# [3] = agonist: 3'3'-cGAMP (STING) 10 ug/mL
# [4] = library stock concentration (final ~1000-fold dilution): 10 mM
smiles,measurement,setting,value
O=C(NOCC(O)CO)c1ccc(F)c(F)c1Nc1ccc(I)cc1F (centres undefined) (library stock concentration (final ~1000-fold dilution): 10 mM),IRF Lucia reporter activity,RAW-Dual [1]; [3],0.903
same,IRF Lucia reporter activity,RAW-Dual [1]; agonist: LPS (TLR4) 0.1 ug/mL,3.61
O=C(NOCCO)c1ccc2cncn2c1Nc1ccc(I)cc1F (library stock concentration (final ~1000-fold dilution): 10 mM),IRF Lucia reporter activity,RAW-Dual [1]; [3],0.814
same,IRF Lucia reporter activity,RAW-Dual [1]; agonist: LPS (TLR4) 0.1 ug/mL,3.65
Cc1cc(C(=O)NOCCO)c(Nc2ccc(I)cc2F)n(C)c1=O (library stock concentration (final ~1000-fold dilution): 10 mM),IRF Lucia reporter activity,RAW-Dual [1]; [3],0.824
same,IRF Lucia reporter activity,RAW-Dual [1]; agonist: LPS (TLR4) 0.1 ug/mL,2.13
O=C(NOCC(O)CO)c1cc(Br)c(F)c(F)c1Nc1ccc(I)cc1F (centres undefined) (library stock concentration (final ~1000-fold dilution): 10 mM),IRF Lucia reporter activity,RAW-Dual [1]; [3],0.713
same,IRF Lucia reporter activity,RAW-Dual [1]; agonist: LPS (TLR4) 0.1 ug/mL,2.11
Br.Br.Br.Br.Br.Br.c1ccc(CNCc2ccc(CN3CCCNCCNCCCNCC3)cc2)nc1 (library stock concentration (final ~1000-fold dilution): 10 mM water),IRF Lucia reporter activity,RAW-Dual [1]; [3],1.07
same,IRF Lucia reporter activity,RAW-Dual [1]; agonist: LPS (TLR4) 0.1 ug/mL,0.886
Br.Br.Br.Br.Br.Br.c1ccc(CNCc2ccc(CN3CCCNCCNCCCNCC3)cc2)nc1,IRF Lucia reporter activity,RAW-Dual [2]; library stock concentration (final ~1000-fold dilution): 10 mM water,1.35
COc1cc2ccc(=O)oc2c(OC)c1O (library stock concentration (final ~1000-fold dilution): .1 mM),IRF Lucia reporter activity,RAW-Dual [1]; [3],1.07
same,IRF Lucia reporter activity,RAW-Dual [1]; agonist: LPS (TLR4) 0.1 ug/mL,0.255
NC1=NC2(c3cc(NC(=O)c4ccc(F)cn4)ccc3F)COCC2CS1 (centres undefined),IRF Lucia reporter activity,RAW-Dual [2]; [4],1.04
NC1=NC2(c3cc(NC(=O)c4ccc(F)cn4)ccc3F)COCC2CS1 (centres undefined) (library stock concentration (final ~1000-fold dilution): 10 mM),IRF Lucia reporter activity,RAW-Dual [1]; [3],1.08
same,IRF Lucia reporter activity,RAW-Dual [1]; agonist: LPS (TLR4) 0.1 ug/mL,0.998
Cn1cc(-c2cc3c(-c4ccc(CNC(=O)c5noc(C(C)(C)C)n5)c(F)c4)ncnc3[nH]2)cn1 (library stock concentration (final ~1000-fold dilution): 10 mM),IRF Lucia reporter activity,RAW-Dual [1]; [3],0.039
same,IRF Lucia reporter activity,RAW-Dual [1]; agonist: LPS (TLR4) 0.1 ug/mL,0.396
Cc1nnc(SCC2=C(C(=O)O)N3C(=O)C(NC(=O)Cn4cnnn4)C3SC2)s1 (centres undefined) (library stock concentration (final ~1000-fold dilution): 10 mM),IRF Lucia reporter activity,RAW-Dual [1]; [3],1.08
same,IRF Lucia reporter activity,RAW-Dual [1]; agonist: LPS (TLR4) 0.1 ug/mL,1.26
Cc1nnc(SCC2=C(C(=O)O)N3C(=O)C(NC(=O)Cn4cnnn4)C3SC2)s1 (centres undefined),IRF Lucia reporter activity,RAW-Dual [2]; [4],1.07
Cc1ccsc1C(=CCCN1CCCC(C(=O)O)C1)c1sccc1C (centres undefined) (library stock concentration (final ~1000-fold dilution): 10 mM),IRF Lucia reporter activity,RAW-Dual [1]; [3],0.964
same,IRF Lucia reporter activity,RAW-Dual [1]; agonist: LPS (TLR4) 0.1 ug/mL,1.29
Cc1ccsc1C(=CCCN1CCCC(C(=O)O)C1)c1sccc1C (centres undefined),IRF Lucia reporter activity,RAW-Dual [2]; [4],1
CCC1/C=C(\C)CC(C)CC(OC)C2OC(O)(C(=O)C(=O)N3CCCCC3C(=O)OC(/C(C)=C/C3CCC(Cl)C(OC)C3)C(C)C(O)CC1=O)C(C)CC2OC (centres undefined) (library stock concentration (final ~1000-fold dilution): 10 mM),IRF Lucia reporter activity,RAW-Dual [1]; [3],0.715
same,IRF Lucia reporter activity,RAW-Dual [1]; agonist: LPS (TLR4) 0.1 ug/mL,1.66
COC1CC2CCC(C)C(O)(O2)C(=O)C(=O)N2CCCCC2C(=O)OC(C(C)CC2CCC(OC(=O)C(C)(CO)CO)C(OC)C2)CC(=O)C(C)C=C(C)C(O)C(OC)C(=O)C(C)CC(C)C=CC=CC=C1C (centres undefined),IRF Lucia reporter activity,RAW-Dual [2]; [4],4.11
COC1CC2CCC(C)C(O)(O2)C(=O)C(=O)N2CCCCC2C(=O)OC(C(C)CC2CCC(OCCO)C(OC)C2)CC(=O)C(C)C=C(C)C(O)C(OC)C(=O)C(C)CC(C)C=CC=CC=C1C (centres undefined),IRF Lucia reporter activity,RAW-Dual [2]; [4],3.06
COC1CC2CCC(C)C(O)(O2)C(=O)C(=O)N2CCCCC2C(=O)OC(C(C)CC2CCC(OP(C)(C)=O)C(OC)C2)CC(=O)C(C)C=C(C)C(O)C(OC)C(=O)C(C)CC(C)C=CC=CC=C1C (centres undefined) (library stock concentration (final ~1000-fold dilution): 10 mM),IRF Lucia reporter activity,RAW-Dual [1]; [3],1.03
same,IRF Lucia reporter activity,RAW-Dual [1]; agonist: LPS (TLR4) 0.1 ug/mL,1.6
COC1CC2CCC(C)C(O)(O2)C(=O)C(=O)N2CCCCC2C(=O)OC(C(C)CC2CCC(n3cnnn3)C(OC)C2)CC(=O)C(C)C=C(C)C(O)C(OC)C(=O)C(C)CC(C)C=CC=CC=C1C (centres undefined) (library stock concentration (final ~1000-fold dilution): 10 mM),IRF Lucia reporter activity,RAW-Dual [1]; [3],0.943
same,IRF Lucia reporter activity,RAW-Dual [1]; agonist: LPS (TLR4) 0.1 ug/mL,0.694
COC1CC2CCC(C)C(O)(O2)C(=O)C(=O)N2CCCCC2C(=O)OC(C(C)CC2CCC(O)C(OC)C2)CC(=O)C(C)C=C(C)C(O)C(OC)C(=O)C(C)CC(C)C=CC=CC=C1C (centres undefined) (library stock concentration (final ~1000-fold dilution): .1 mM),IRF Lucia reporter activity,RAW-Dual [1]; [3],0.922
same,IRF Lucia reporter activity,RAW-Dual [1]; agonist: LPS (TLR4) 0.1 ug/mL,0.698
COC1CC2CCC(C)C(O)(O2)C(=O)C(=O)N2CCCCC2C(=O)OC(C(C)CC2CCC(O)C(OC)C2)CC(=O)C(C)C=C(C)C(O)C(OC)C(=O)C(C)CC(C)C=CC=CC=C1C (centres undefined),IRF Lucia reporter activity,RAW-Dual [2]; [4],1.46
CCC1/C=C(\C)CC(C)CC(OC)C2OC(O)(C(=O)C(=O)N3CCCCC3C(=O)OC(/C(C)=C/C3CCC(Cl)C(OC)C3)C(C)C(O)CC1=O)C(C)CC2OC (centres undefined),IRF Lucia reporter activity,RAW-Dual [2]; [4],1.02
COC1CC2CCC(C)C(O)(O2)C(=O)C(=O)N2CCCCC2C(=O)OC(C(C)CC2CCC(O)C(OC)C2)CC(=O)C(C)C=C(C)C(O)C(OC)C(=O)C(C)CC(C)C=CC=CC=C1C (centres undefined) (library stock concentration (final ~1000-fold dilution): 10 mM),IRF Lucia reporter activity,RAW-Dual [1]; [3],1.05
same,IRF Lucia reporter activity,RAW-Dual [1]; agonist: LPS (TLR4) 0.1 ug/mL,2.09
COC1CC2CCC(C)C(O)(O2)C(=O)C(=O)N2CCCCC2C(=O)OC(C(C)CC2CCC(n3cnnn3)C(OC)C2)CC(=O)C(C)C=C(C)C(O)C(OC)C(=O)C(C)CC(C)C=CC=CC=C1C (centres undefined),IRF Lucia reporter activity,RAW-Dual [2]; [4],0.832
COC1CC2CCC(C)C(O)(O2)C(=O)C(=O)N2CCCCC2C(=O)OC(C(C)CC2CCC(OCCO)C(OC)C2)CC(=O)C(C)C=C(C)C(O)C(OC)C(=O)C(C)CC(C)C=CC=CC=C1C (centres undefined) (library stock concentration (final ~1000-fold dilution): 10 mM),IRF Lucia reporter activity,RAW-Dual [1]; [3],1.28
same,IRF Lucia reporter activity,RAW-Dual [1]; agonist: LPS (TLR4) 0.1 ug/mL,2.63
COC1CC2CCC(C)C(O)(O2)C(=O)C(=O)N2CCCCC2C(=O)OC(C(C)CC2CCC(OC(=O)C(C)(CO)CO)C(OC)C2)CC(=O)C(C)C=C(C)C(O)C(OC)C(=O)C(C)CC(C)C=CC=CC=C1C (centres undefined) (library stock concentration (final ~1000-fold dilution): 10 mM),IRF Lucia reporter activity,RAW-Dual [1]; [3],0.69
same,IRF Lucia reporter activity,RAW-Dual [1]; agonist: LPS (TLR4) 0.1 ug/mL,2.98
COC1CC2CCC(C)C(O)(O2)C(=O)C(=O)N2CCCCC2C(=O)OC(C(C)CC2CCC(OP(C)(C)=O)C(OC)C2)CC(=O)C(C)C=C(C)C(O)C(OC)C(=O)C(C)CC(C)C=CC=CC=C1C (centres undefined),IRF Lucia reporter activity,RAW-Dual [2]; [4],1.24
